Measured values published in PubChem BioAssay AID1508600 (Functional Genomics Laboratory (NCATS/FGL), 2020).
Out of some 53,000 sequences screened, about 3,700 (7%) were called active.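 How the source made its calls: active means gene knockdowns whose robust z-score for IL-1 alpha signal is at least 2 or at most -2, so actives lie on both sides; inactive means the rest.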 Shown is part of a subset that was picked to be rich in actives.

Experiment: Components of the Cytosolic LPS Sensing Pathway: Gene Identification via Genome-wide siRNA Screen;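 further: robust z of the log signal after scaling to non-targeting control siRNA wells of the plate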
Settings: RAW264.7 macrophages, IL-1a HTRF, actives lie on both sides, screened at 100 nM (by protocol), cells primed 5 h with Pam3CSK4 first
Summary of the method: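 RAW264.7 mouse macrophages reverse-transfected with single siRNAs (100 nM final) for 48h, primed with Pam3CSK4 for 5 hours, then transfected with LipidA for 24 hour. Supernatant IL-1a read by HTRF; values normalized to negative-control median, log-transformed robust z-scores.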

| Sequence | z-score |
| --- | --- |
| GCCAUUCUAGAACCUGUAGTT against Zwint | -1.65 (inactive) |
| GGAGUUUGGAACUUCCAACTT against Tcf21 | 2.79 (active) |
| CCAAGCAUUAUGAGAUGCUTT against Sec23b | 0.749 (inactive) |
| GCUGGUUUUGAACUGUACATT against Flt4 | 0.155 (inactive) |
| GGACUUCAAGGAUAGUGAGTT against Osm | -1.13 (inactive) |
| GCAAUUGAGAUCUAUACAGTT against Napa | -0.0109 (inactive) |
| GCUAGACCUAAGGAGCAAATT against Axin1 | 3.59 (active) |
| GCUGAUGAACGAAUACAACTT against Kcnk5 | 1.25 (inactive) |
| GGCAUAUGCACUUUAUUUCTT against Cep97 | -0.339 (inactive) |
| GCGUGGUGUAUUUGAAUCATT against Ch25h | 2.31 (active) |
| GCACUCUGCCUGAAAUACCTT against Nlrp1a | -0.376 (inactive) |
| GGGACUUUGGUCAAUAAUGTT against Tcf19 | 0.247 (inactive) |
| GGCCAAGCAUGUUUUGUCATT against Cep72 | -0.639 (inactive) |
| CCUGAAUGACCUAGGGCCUTT against Adam8 | 0.286 (inactive) |
| GGAUACAAAGAGAGUUGUCTT against Eif3c | 1.23 (inactive) |
| GCUAAUUCAUGAAUUGAUGTT against Ofd1 | 1.01 (inactive) |
| GGAAGAUCUACAUCGUGGGTT against Klhl26 | 0.341 (inactive) |
| GGAGAACAAAGAUUUCGUGTT against Lhfpl4 | -0.897 (inactive) |
| GGUUCAAAUGUUGCAUAGUTT against Klrc2 | 0.597 (inactive) |
| GCCCUAGUGUCUGAAAAAATT against Sfrp5 | 0.864 (inactive) |
| GCUGCUCAAUCGGAAAUACTT against Clk1 | -2.06 (active) |
| CCACAUAUAUCAACAAGCUTT against Olfr916 | -0.257 (inactive) |

| Sequence | z-score |
| --- | --- |
| GGAAAGCAAAAAGUUUCAGTT against Fam118b | -1.14 (inactive) |
| GGACUUCUUAAUGUUUUACTT against Phf11a | 0.398 (inactive) |
| GGUGGCAGUCACCAUUCUUTT against Il17rd | -0.364 (inactive) |
| GCAACAGUGAAAUAGCACATT against Krit1 | 0.179 (inactive) |
| GGUACUCCUAGAACUCUACTT against 2410002F23Rik | 1.01 (inactive) |
| CCUGGUAAAAGACUGGGCUTT against Dnal1 | 1.76 (inactive) |
| GGUAUUAGAAAUCCUGAUCTT against Pias2 | -0.716 (inactive) |
| GGCAUUUGUAAUUCCAGUUTT against Spata33 | 0.456 (inactive) |
| CGACAAACUACAUAGCAGATT against Brms1 | 0.823 (inactive) |
| GCUAACUGCCUUGGGAAGATT against Lyl1 | 2.57 (active) |
| GCUCUGAUGGUCUACUGCUTT against Rgs3 | -0.347 (inactive) |
| GGCUGUAGUUGGCUAACACTT against Slc25a28 | -0.103 (inactive) |
| GGAACUUCCUGUUCAGAAATT against Eci3 | 0.881 (inactive) |
| GCGCGACCUUCGAAUGUAATT against Rnf5 | -0.834 (inactive) |
| CCUACAGAUAGGUAUGUAGTT against Exo1 | -2.07 (active) |
| GGAUGUGUUCUAUUCUAUATT against Oprl1 | 0.134 (inactive) |
| CCCAGCUUUUCAACUUGCUTT against Tmc4 | -1.19 (inactive) |
| GGAUUUGUAGUUCAUCUCATT against Olfr77 | 0.0834 (inactive) |
| GGAAGGAUUCUGGAAACAGTT against 2210409E12Rik | -2.1 (active) |
| GGAGAGUCCACUAAUACUGTT against Dmrt3 | 0.217 (inactive) |
| GGACGUGACUCUCAUCAUCTT against Atp2b3 | 0.929 (inactive) |
| GGCCGAUUCCAUUGUACAGTT against Fam177a | 3.54 (active) |

| Sequence | z-score |
| --- | --- |
| GCAGCUCUAGGUGUUCAGUTT against Gjc3 | 0.955 (inactive) |
| GGUUCUACAGAUGUUUUCUTT against Tnfrsf22 | 3.84 (active) |
| GGCCUGCUUUGUUCUGAAUTT against Olfr846 | -2.53 (active) |
| GCAAGAAAAGGUGCUAUCUTT against Med4 | -0.314 (inactive) |
| CCGUCUAUUAGUGAAGAUGTT against Pex1 | 0.0157 (inactive) |
| GGCAGAAACCCUUCUAUGUTT against Bmp8a | -1.55 (inactive) |
| GGCCAAUCCACGAAAGCAUTT against Strip1 | -0.958 (inactive) |
| CCAAAACGUGCAACACAAUTT against Cops6 | 0.37 (inactive) |
| GGACCAAGGAGCAUUGAAATT against Fkbp7 | 1.06 (inactive) |
| GGAAUGGAUAAAAACAUUGTT against Tank | 1.27 (inactive) |
| CGUGAAGAUUGACGUGUUUTT against Pcyox1 | 1.06 (inactive) |
| GGAAUUUGUGAAAAGAAGUTT against Aldh1a2 | -0.923 (inactive) |
| CCGAAGUUCACCCUAAAGGTT against Lmna | -0.485 (inactive) |
| GGAGGUGCUAACCUAACAGTT against Ggh | -1.1 (inactive) |
| GGCUCCUCAUUACCUCUACTT against Rrp7a | 0.233 (inactive) |
| GCAUUGUCCGAGGUUUAUUTT against Tspan33 | 0.64 (inactive) |
| GGAAAUCAAGCUGAAGUUATT against Eqtn | 0.231 (inactive) |
| GCUACGAGAUUCUUGUUGCTT against Taar3 | -0.615 (inactive) |
| CGACAUUGAUAUCGUGCGCTT against Gadd45g | -0.827 (inactive) |
| GGAAGUGGUGGAACUCCUGTT against Tmem215 | -2.65 (active) |
| GCUCUCUAUAGGAUAAUGGTT against Vwa5b2 | -1.86 (inactive) |
| GGGCCUUCACAAUGUCCUUTT against Brca1 | 2.68 (active) |

| Sequence | z-score |
| --- | --- |
| GGAAAGAAGGACAUGUUGCTT against Fbxo2 | -1.22 (inactive) |
| GGAGUUUCUACGUGUAUGCTT against Tpra1 | -0.161 (inactive) |
| GGCACGUGAUAAAGGGUUCTT against Pcdha7 | 2.56 (active) |
| GGAGGACUAGUUGUGACUUTT against Aldh1a1 | -0.384 (inactive) |
| GGAGCUGUCUAAUCAUAAUTT against Clasp2 | -0.109 (inactive) |
| GGACUUUCUGAUGGACUUGTT against Sapcd1 | 1.59 (inactive) |
| GGAUAUUCACUUUCAUAUGTT against Gulp1 | 1.25 (inactive) |
| GCACUCAUUGCCAGGGUCATT against Pycard | -2.54 (active) |
| GCAUCUCACUCGUAAAGGUTT against Tmprss11f | -0.555 (inactive) |
| GGAACCACUGCUAGCCAGATT against Serpinb6a | 0.491 (inactive) |
| GCCUCAUCGUUGCUGACUATT against Pde3b | -2.04 (active) |
| GGAUUCAGGGAACAGCAAUTT against Ntrk3 | -3.08 (active) |
| CCAUUGCAUAUUUAGUAGCTT against Sox11 | -0.765 (inactive) |
| GGACUGAAGAAGUGUGUGGTT against Scgb3a2 | 1.66 (inactive) |
| GCGGCAAUUCAAAUGAGUCTT against Rnf14 | 1.2 (inactive) |
| GCAUAACCAAGUGUGAUGCTT against Actrt2 | -0.439 (inactive) |
| GCACAGGUUCAAGUGGAACTT against Prnd | -1.41 (inactive) |
| GGAGCUAGCUGAGUUCAUGTT against Arhgap4 | 1.22 (inactive) |
| CCAAGAAAGACAGUAACUATT against 4930432K21Rik | -0.986 (inactive) |
| CGCAUGCCUGUAAAAUAAATT against 2310057M21Rik | -1.37 (inactive) |
| GGAUCUAAAGGUGAGUCAATT against Dcaf12l1 | -0.388 (inactive) |
| GCGCGACAAAUCGUAGGCUTT against Mamstr | -2.13 (active) |

| Sequence | z-score |
| --- | --- |
| GCAUUUAUAAUUGCUGAACTT against Cbx1 | -0.637 (inactive) |
| AGAACGGAACCAUAGGGAATT against Cmc2 | -0.897 (inactive) |
| GCAGUAGUCUUGGAAUUAATT against Bhlhe41 | 2.15 (active) |
| CCUUCUAGUGCAUCAGUGGTT against Olfr890 | -0.508 (inactive) |
| GGAAAGAAAAACGUAGGCGTT against 4933402J07Rik | -1.16 (inactive) |
| GCCACUUCCUGGAUAAGGATT against Ftl2-ps | -2.88 (active) |
| GGAUACACUGUUUGAAUGUTT against Cks1b | 0.00229 (inactive) |
| GCCACGUUCCCUUGAUCAUTT against Mx2 | 1.4 (inactive) |
| GGUGUUCGUCAUAUGGAAUTT against Tex46 | 3.71 (active) |
| GGUGAAAACAAUGACUUUGTT against Zbtb44 | 0.256 (inactive) |
| GCAGAUCAGAAGAAAUUUGTT against Jmy | 1.22 (inactive) |
| GGUCAUUCGCUUCGAAAAGTT against C1qb | -2.05 (active) |
| GCAUUUCACCGUCAUGAACTT against Ttll12 | -2.55 (active) |
| GCAAGAUCCAGCCCUAUCATT against Usp17lc | -0.439 (inactive) |
| GGAACUUCAUCCAAACUGATT against Ap4m1 | -0.12 (inactive) |
| GCUUGUGGAUUCGAUUUGGTT against Gtf3c5 | 0.485 (inactive) |
| GCGUAACGCAGCAGCUAAGTT against Tarbp2 | -3.01 (active) |
| GGGAAUAUUUGGAUAACUUTT against Pak7 | 4.24 (active) |
| GCAAGCAUGCUCAUAAAGATT against Cast | -0.142 (inactive) |
| GGACUUUUCUUUUGGAAGGTT against Nbl1 | -0.08 (inactive) |
